Measured values as given in PubChem BioAssay AID1159580 (chemical genetic matrix, 2015).
Hit rate of the full screen: of about 5,500 compounds, about 2,000 (36%) were called active. About 18% were inconclusive and are not listed. This is one part of the list. A number with no mark means an inactive call. Cut-off read from the data, not from the text of the source: active = normalized growth mostly below about 0.91 (no sharp cut-off); inconclusive = no clear call, values can overlap the other calls; inactive = mostly above about 0.92.

Assay: chemical genetic growth profiling, strain panel (AID 1159580);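 note: tested at 20 µM; growth read once vehicle control cultures reached saturation at 30 °C; 1 = growth at the plate median or of vehicle wells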
Settings: growth OD

Question: What does the source list for Cc1cc(=O)[nH]c(=S)[nH]1?
Answer: normalized growth (S. cerevisiae deletion strains, locus YJR075W, strain HOC1, stronger effect = lower value): 1.02; normalized growth (S. cerevisiae deletion strains, locus YKL009W, strain mrt4, stronger effect = lower value): 0.999; normalized growth (S. cerevisiae deletion strains, locus YKL068W, stronger effect = lower value): 1; normalized growth (S. cerevisiae deletion strains, locus YKL085W, strain MDH1 (second series), stronger effect = lower value): 0.977; normalized growth (S. cerevisiae deletion strains, locus YKL085W, strain MDH1, stronger effect = lower value): 0.977; normalized growth (S. cerevisiae deletion strains, locus YKL160W, strain elf1, stronger effect = lower value): 0.974; normalized growth (S. cerevisiae deletion strains, locus YKL190W, strain CNB1, stronger effect = lower value): 1; normalized growth (S. cerevisiae deletion strains, locus YKR001C, strain vps1, stronger effect = lower value): 1.01; normalized growth (S. cerevisiae deletion strains, locus YKR026C, strain gcn3, stronger effect = lower value): 0.992; normalized growth (S. cerevisiae deletion strains, locus YKR091W, strain srl3, stronger effect = lower value): 0.967; normalized growth (S. cerevisiae deletion strains, locus YLL001W, strain dnm1, stronger effect = lower value): 1.01; normalized growth (S. cerevisiae deletion strains, locus YLL026W, stronger effect = lower value): 0.979; normalized growth (S. cerevisiae deletion strains, locus YLL041C, strain sdh2, stronger effect = lower value): 0.978; normalized growth (S. cerevisiae deletion strains, locus YLR027C, strain aat2, stronger effect = lower value): 0.973; normalized growth (S. cerevisiae deletion strains, locus YLR039C, strain RIC1, stronger effect = lower value): 1.03; normalized growth (S. cerevisiae deletion strains, locus YLR058C, strain SHM2, stronger effect = lower value): 1.01; normalized growth (S. cerevisiae deletion strains, locus YLR102C, strain apc9, stronger effect = lower value): 1; normalized growth (S. cerevisiae deletion strains, locus YLR113W, strain HOG1, stronger effect = lower value): 1.03; normalized growth (S. cerevisiae deletion strains, locus YLR221C, strain rsa3, stronger effect = lower value): 0.973; normalized growth (S. cerevisiae deletion strains, locus YLR258W, strain gsy2, stronger effect = lower value): 0.98; normalized growth (S. cerevisiae deletion strains, locus YLR262C, strain YPT6 (second series), stronger effect = lower value): 0.981; normalized growth (S. cerevisiae deletion strains, locus YLR262C, strain YPT6, stronger effect = lower value): 1.07; normalized growth (S. cerevisiae deletion strains, locus YLR268W, strain sec22, stronger effect = lower value): 1.08; normalized growth (S. cerevisiae deletion strains, locus YLR320W, strain mms22, stronger effect = lower value): 0.956; normalized growth (S. cerevisiae deletion strains, locus YLR330W, strain CHS5, stronger effect = lower value): 1.01; normalized growth (S. cerevisiae deletion strains, locus YLR342W, strain FKS1 (second series), stronger effect = lower value): 1; normalized growth (S. cerevisiae deletion strains, locus YLR342W, strain FKS1, stronger effect = lower value): 0.985; normalized growth (S. cerevisiae deletion strains, locus YLR357W, strain rsc2, stronger effect = lower value): 0.944; normalized growth (S. cerevisiae deletion strains, locus YLR370C, strain arc18, stronger effect = lower value): 0.973; normalized growth (S. cerevisiae deletion strains, locus YLR371W, strain rom2, stronger effect = lower value): 1.02; normalized growth (S. cerevisiae deletion strains, locus YLR384C, strain iki3, stronger effect = lower value): 0.989; normalized growth (S. cerevisiae deletion strains, locus YLR418C, strain cdc73, stronger effect = lower value): 1.02; normalized growth (S. cerevisiae deletion strains, locus YML016C, strain PPZ1, stronger effect = lower value): 1.01; normalized growth (S. cerevisiae deletion strains, locus YML032C, strain rad52, stronger effect = lower value): 1.04; normalized growth (S. cerevisiae deletion strains, locus YML120C, strain ndi1, stronger effect = lower value): 0.972; normalized growth (S. cerevisiae deletion strains, locus YML124C, strain tub3, stronger effect = lower value): 1; normalized growth (S. cerevisiae deletion strains, locus YMR058W, strain fet3, stronger effect = lower value): 0.976; normalized growth (S. cerevisiae deletion strains, locus YMR078C, strain ctf18, stronger effect = lower value): 1.01; normalized growth (S. cerevisiae deletion strains, locus YMR125W, strain sto1, stronger effect = lower value): 0.933; normalized growth (S. cerevisiae deletion strains, locus YMR129W, stronger effect = lower value): 0.969; normalized growth (S. cerevisiae deletion strains, locus YMR205C, strain PFK2, stronger effect = lower value): 0.976; normalized growth (S. cerevisiae deletion strains, locus YMR223W, strain ubp8, stronger effect = lower value): 0.989; normalized growth (S. cerevisiae deletion strains, locus YMR231W, strain pep5, stronger effect = lower value): 1; normalized growth (S. cerevisiae deletion strains, locus YMR263W, strain SAP30, stronger effect = lower value): 1.03; normalized growth (S. cerevisiae deletion strains, locus YMR307W, strain GAS1, stronger effect = lower value): 1.05; normalized growth (S. cerevisiae deletion strains, locus YNL067W, strain RPL9B, stronger effect = lower value): 1.02; normalized growth (S. cerevisiae deletion strains, locus YNL071W, strain lat1, stronger effect = lower value): 0.963; normalized growth (S. cerevisiae deletion strains, locus YNL128W, strain TEP1, stronger effect = lower value): 1; normalized growth (S. cerevisiae deletion strains, locus YNL153C, strain GIM3, stronger effect = lower value): 1.03; normalized growth (S. cerevisiae deletion strains, locus YNL183C, strain NPR1, stronger effect = lower value): 0.977; normalized growth (S. cerevisiae deletion strains, locus YNL209W, strain ssb2, stronger effect = lower value): 0.973; normalized growth (S. cerevisiae deletion strains, locus YNL233W, strain BNI4, stronger effect = lower value): 1.02; normalized growth (S. cerevisiae deletion strains, locus YNL248C, strain rpa49, stronger effect = lower value): 0.872 (active); normalized growth (S. cerevisiae deletion strains, locus YNL250W, strain rad50, stronger effect = lower value): 1.01; normalized growth (S. cerevisiae deletion strains, locus YNL271C, strain bni1, stronger effect = lower value): 1.01; normalized growth (S. cerevisiae deletion strains, locus YNL298W, strain CLA4, stronger effect = lower value): 1.01; normalized growth (S. cerevisiae deletion strains, locus YNL307C, strain MCK1, stronger effect = lower value): 1.01; normalized growth (S. cerevisiae deletion strains, locus YNL322C, strain KRE1 (second series), stronger effect = lower value): 0.969; normalized growth (S. cerevisiae deletion strains, locus YNL322C, strain KRE1, stronger effect = lower value): 1; normalized growth (S. cerevisiae deletion strains, locus YNR049C, strain mso1, stronger effect = lower value): 0.978; normalized growth (S. cerevisiae deletion strains, locus YNR052C, strain pop2, stronger effect = lower value): 1.01; normalized growth (S. cerevisiae deletion strains, locus YOL006C, strain TOP1, stronger effect = lower value): 1.08; normalized growth (S. cerevisiae deletion strains, locus YOL012C, strain htz1): 1.27; normalized growth (S. cerevisiae deletion strains, locus YOL147C, strain pex11, stronger effect = lower value): 1; normalized growth (S. cerevisiae deletion strains, locus YOR001W, strain rrp6, stronger effect = lower value): 0.975; normalized growth (S. cerevisiae deletion strains, locus YOR061W, strain CKA2, stronger effect = lower value): 1.01; normalized growth (S. cerevisiae deletion strains, locus YOR069W, strain VPS5, stronger effect = lower value): 1.01; normalized growth (S. cerevisiae deletion strains, locus YOR070C, strain gyp1, stronger effect = lower value): 0.987; normalized growth (S. cerevisiae deletion strains, locus YOR080W, strain dia2, stronger effect = lower value): 0.965; normalized growth (S. cerevisiae deletion strains, locus YOR083W, strain WHI5, stronger effect = lower value): 0.964; normalized growth (S. cerevisiae deletion strains, locus YOR106W, strain vam3, stronger effect = lower value): 0.999; normalized growth (S. cerevisiae deletion strains, locus YOR136W, strain idh2, stronger effect = lower value): 1; normalized growth (S. cerevisiae deletion strains, locus YOR144C, strain elg1, stronger effect = lower value): 1; normalized growth (S. cerevisiae deletion strains, locus YOR184W, strain ser1, stronger effect = lower value): 1.01; normalized growth (S. cerevisiae deletion strains, locus YOR231W, strain MKK1, stronger effect = lower value): 1.03; normalized growth (S. cerevisiae deletion strains, locus YOR265W, strain rbl2, stronger effect = lower value): 0.98; normalized growth (S. cerevisiae deletion strains, locus YOR270C, strain vph1, stronger effect = lower value): 0.976; normalized growth (S. cerevisiae deletion strains, locus YOR290C, strain snf2, stronger effect = lower value): 0.94; normalized growth (S. cerevisiae deletion strains, locus YOR316C, strain cot1, stronger effect = lower value): 1.01; normalized growth (S. cerevisiae deletion strains, locus YPL051W, strain arl3, stronger effect = lower value): 0.982; normalized growth (S. cerevisiae deletion strains, locus YPL055C, strain LGE1, stronger effect = lower value): 1; normalized growth (S. cerevisiae deletion strains, locus YPL078C, strain atp4, stronger effect = lower value): 0.973; normalized growth (S. cerevisiae deletion strains, locus YPL106C, strain sse1, stronger effect = lower value): 0.919; normalized growth (S. cerevisiae deletion strains, locus YPL240C, strain hsp82, stronger effect = lower value): 0.958; normalized growth (S. cerevisiae deletion strains, locus YPL241C, strain CIN2, stronger effect = lower value): 1.01; normalized growth (S. cerevisiae deletion strains, locus YPL256C, strain CLN2, stronger effect = lower value): 1.12; normalized growth (S. cerevisiae deletion strains, locus YPR119W, strain clb2, stronger effect = lower value): 1; normalized growth (S. cerevisiae deletion strains, locus YPR141C, strain kar3, stronger effect = lower value): 1; normalized growth (S. cerevisiae deletion strains, locus YPR163C, strain tif3, stronger effect = lower value): 1.01; normalized growth (S. cerevisiae deletion strains, locus YPR167C, strain met16, stronger effect = lower value): 1.01; normalized growth (S. cerevisiae deletion strains, strain wtn01, stronger effect = lower value): 1.03; normalized growth (S. cerevisiae strains, strain wild type, stronger effect = lower value): 1.01
